Measurements as given in ChEMBL document CHEMBL1961873, “Compounds: GSK PKIS; Assays: Nanosyn kinase panel” (2012).

Key:
[1] = biological target: T1, Tyrosine-protein kinase receptor TYRO3 (Homo sapiens) (UniProt Q06418); conditions: at 1 µM
T1 sequence (whole entry): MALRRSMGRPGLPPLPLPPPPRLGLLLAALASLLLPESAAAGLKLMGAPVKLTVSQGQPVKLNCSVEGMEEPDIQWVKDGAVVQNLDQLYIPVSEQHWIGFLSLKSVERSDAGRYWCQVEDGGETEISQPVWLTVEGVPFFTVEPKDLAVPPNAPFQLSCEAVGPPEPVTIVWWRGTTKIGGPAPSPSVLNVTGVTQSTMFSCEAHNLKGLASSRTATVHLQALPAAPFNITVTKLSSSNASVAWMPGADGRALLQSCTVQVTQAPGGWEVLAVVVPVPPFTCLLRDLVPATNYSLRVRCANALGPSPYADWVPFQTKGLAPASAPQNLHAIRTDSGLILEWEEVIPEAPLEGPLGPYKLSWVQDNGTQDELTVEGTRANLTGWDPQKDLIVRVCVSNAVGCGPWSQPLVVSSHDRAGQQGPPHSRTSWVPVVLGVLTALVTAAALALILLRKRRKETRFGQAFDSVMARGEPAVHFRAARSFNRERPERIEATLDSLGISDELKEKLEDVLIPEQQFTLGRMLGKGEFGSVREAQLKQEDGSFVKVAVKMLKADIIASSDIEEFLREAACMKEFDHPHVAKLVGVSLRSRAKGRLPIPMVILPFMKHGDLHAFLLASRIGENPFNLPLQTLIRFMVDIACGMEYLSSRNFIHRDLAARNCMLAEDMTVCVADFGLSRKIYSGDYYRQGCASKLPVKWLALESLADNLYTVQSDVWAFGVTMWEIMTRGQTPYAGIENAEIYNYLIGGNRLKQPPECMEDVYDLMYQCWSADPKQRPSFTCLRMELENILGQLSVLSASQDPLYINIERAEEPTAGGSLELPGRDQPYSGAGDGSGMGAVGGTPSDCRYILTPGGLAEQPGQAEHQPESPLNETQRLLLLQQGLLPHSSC

[2] = biological target: Tyrosine-protein kinase Yes (Homo sapiens) (UniProt P07947); conditions: at 0.1 µM
Sequence of Tyrosine-protein kinase Yes (Homo sapiens) (P07947 2-543 limits assumed): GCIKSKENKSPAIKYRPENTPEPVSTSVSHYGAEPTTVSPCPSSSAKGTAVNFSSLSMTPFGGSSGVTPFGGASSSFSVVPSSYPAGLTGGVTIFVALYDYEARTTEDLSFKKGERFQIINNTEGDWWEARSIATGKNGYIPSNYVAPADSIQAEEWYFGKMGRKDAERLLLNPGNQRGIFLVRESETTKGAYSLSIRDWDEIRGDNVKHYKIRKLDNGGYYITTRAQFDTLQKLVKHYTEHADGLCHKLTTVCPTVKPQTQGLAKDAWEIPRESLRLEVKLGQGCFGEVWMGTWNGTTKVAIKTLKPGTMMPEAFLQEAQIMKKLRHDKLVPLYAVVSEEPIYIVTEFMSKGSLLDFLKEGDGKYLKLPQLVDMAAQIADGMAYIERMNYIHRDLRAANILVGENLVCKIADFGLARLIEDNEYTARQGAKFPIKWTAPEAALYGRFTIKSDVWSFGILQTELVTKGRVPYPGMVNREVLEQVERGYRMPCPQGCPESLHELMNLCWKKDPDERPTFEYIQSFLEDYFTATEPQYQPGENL

[3] = biological target: Tyrosine-protein kinase Yes (Homo sapiens) (UniProt P07947); conditions: at 1 µM
[4] = biological target: T2, Tyrosine-protein kinase ZAP-70 (Homo sapiens) (UniProt P43403); conditions: at 0.1 µM
T2 sequence (whole entry): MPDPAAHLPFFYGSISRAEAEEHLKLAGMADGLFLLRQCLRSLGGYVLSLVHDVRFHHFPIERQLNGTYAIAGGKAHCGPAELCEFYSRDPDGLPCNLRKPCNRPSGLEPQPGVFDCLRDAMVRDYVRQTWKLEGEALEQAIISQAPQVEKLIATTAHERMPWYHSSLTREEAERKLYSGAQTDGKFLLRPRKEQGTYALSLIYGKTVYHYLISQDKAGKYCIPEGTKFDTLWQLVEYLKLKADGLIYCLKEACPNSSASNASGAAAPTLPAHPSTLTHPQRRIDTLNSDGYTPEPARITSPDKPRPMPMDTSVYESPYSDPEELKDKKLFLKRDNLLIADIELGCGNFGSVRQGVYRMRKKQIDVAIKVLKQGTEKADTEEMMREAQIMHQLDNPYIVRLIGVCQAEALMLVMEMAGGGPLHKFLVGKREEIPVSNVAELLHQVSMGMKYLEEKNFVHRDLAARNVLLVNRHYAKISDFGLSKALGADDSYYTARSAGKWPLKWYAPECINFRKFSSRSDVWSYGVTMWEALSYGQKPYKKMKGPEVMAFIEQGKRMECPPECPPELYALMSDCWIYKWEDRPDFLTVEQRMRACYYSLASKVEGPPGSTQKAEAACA

[5] = biological target: T2, Tyrosine-protein kinase ZAP-70 (Homo sapiens); conditions: at 1 µM
[6] = biological target: Serine/threonine-protein kinase B-raf (Homo sapiens) (UniProt P15056); conditions: at 0.1 µM
Sequence of Serine/threonine-protein kinase B-raf (Homo sapiens) (P15056 whole entry): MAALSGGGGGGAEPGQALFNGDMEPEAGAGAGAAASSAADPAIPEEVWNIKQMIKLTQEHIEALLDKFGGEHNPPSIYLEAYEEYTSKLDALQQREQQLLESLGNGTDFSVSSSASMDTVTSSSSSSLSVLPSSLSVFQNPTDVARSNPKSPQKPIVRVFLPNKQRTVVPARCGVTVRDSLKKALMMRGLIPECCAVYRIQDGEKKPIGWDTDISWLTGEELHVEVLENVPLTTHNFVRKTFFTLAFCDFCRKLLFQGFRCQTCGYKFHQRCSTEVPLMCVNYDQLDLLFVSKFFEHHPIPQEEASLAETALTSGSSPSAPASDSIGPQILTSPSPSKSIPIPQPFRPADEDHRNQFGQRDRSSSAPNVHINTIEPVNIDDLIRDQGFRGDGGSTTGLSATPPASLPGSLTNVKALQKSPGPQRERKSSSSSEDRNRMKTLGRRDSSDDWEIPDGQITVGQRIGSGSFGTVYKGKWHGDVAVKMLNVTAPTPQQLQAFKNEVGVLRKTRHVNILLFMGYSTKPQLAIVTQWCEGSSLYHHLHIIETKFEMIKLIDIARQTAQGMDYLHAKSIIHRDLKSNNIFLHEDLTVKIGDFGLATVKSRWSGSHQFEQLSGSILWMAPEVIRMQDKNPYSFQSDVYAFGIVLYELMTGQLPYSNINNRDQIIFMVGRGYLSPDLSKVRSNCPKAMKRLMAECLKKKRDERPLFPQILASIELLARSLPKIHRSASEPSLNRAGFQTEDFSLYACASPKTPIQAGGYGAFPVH

[7] = biological target: Serine/threonine-protein kinase B-raf (Homo sapiens) (UniProt P15056); conditions: at 1 µM
[8] = tested on: Serine/threonine-protein kinase B-raf (Homo sapiens), P15056 [V600E]; conditions: at 0.1 µM
Sequence of Serine/threonine-protein kinase B-raf (Homo sapiens), P15056 [V600E] (P15056 whole entry V600E): as the sequence (P15056 whole entry) above, with V600E counted along it

[9] = tested on: Serine/threonine-protein kinase B-raf (Homo sapiens), P15056 [V600E]; conditions: at 1 µM
[10] = biological target: RAF proto-oncogene serine/threonine-protein kinase (Homo sapiens) (UniProt P04049); conditions: at 0.1 µM
Sequence of RAF proto-oncogene serine/threonine-protein kinase (Homo sapiens) (P04049 whole entry): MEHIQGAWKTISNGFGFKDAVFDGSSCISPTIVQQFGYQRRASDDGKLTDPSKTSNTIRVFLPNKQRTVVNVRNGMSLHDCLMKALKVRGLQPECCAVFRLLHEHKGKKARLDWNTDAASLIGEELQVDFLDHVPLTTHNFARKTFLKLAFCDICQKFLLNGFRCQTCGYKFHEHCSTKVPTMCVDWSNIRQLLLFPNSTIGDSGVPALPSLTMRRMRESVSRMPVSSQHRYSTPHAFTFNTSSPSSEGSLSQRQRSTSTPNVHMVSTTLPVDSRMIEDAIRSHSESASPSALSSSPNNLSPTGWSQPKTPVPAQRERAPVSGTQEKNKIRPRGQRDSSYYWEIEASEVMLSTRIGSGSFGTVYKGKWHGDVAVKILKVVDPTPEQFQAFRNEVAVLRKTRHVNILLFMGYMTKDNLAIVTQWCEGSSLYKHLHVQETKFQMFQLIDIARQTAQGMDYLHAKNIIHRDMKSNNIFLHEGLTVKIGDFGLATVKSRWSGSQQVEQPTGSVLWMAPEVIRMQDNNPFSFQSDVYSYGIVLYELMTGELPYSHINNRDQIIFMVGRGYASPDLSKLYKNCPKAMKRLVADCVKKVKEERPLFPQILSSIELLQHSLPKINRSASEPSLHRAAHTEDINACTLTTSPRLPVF

[11] = biological target: RAF proto-oncogene serine/threonine-protein kinase (Homo sapiens) (UniProt P04049); conditions: at 1 µM
[12] = biological target: T3, Interleukin-1 receptor-associated kinase 4 (Homo sapiens) (UniProt Q9NWZ3); conditions: at 0.1 µM
T3 sequence (whole entry): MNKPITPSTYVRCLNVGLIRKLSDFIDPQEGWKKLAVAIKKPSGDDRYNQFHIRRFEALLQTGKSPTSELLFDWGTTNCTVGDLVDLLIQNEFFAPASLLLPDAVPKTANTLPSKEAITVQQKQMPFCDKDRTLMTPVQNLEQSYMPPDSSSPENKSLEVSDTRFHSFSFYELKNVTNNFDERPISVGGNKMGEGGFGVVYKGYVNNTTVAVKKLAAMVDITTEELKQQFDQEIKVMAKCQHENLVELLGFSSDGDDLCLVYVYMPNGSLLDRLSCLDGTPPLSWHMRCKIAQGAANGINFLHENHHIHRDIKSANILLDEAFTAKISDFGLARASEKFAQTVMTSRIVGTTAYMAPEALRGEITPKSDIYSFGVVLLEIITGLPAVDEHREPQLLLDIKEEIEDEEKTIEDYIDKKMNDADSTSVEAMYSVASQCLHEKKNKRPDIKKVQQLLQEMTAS

[13] = biological target: T3, Interleukin-1 receptor-associated kinase 4 (Homo sapiens); conditions: at 1 µM
[14] = biological target: Leucine-rich repeat serine/threonine-protein kinase 2 (Homo sapiens) (UniProt Q5S007); conditions: at 0.1 µM
Sequence of Leucine-rich repeat serine/threonine-protein kinase 2 (Homo sapiens) (Q5S007 whole entry): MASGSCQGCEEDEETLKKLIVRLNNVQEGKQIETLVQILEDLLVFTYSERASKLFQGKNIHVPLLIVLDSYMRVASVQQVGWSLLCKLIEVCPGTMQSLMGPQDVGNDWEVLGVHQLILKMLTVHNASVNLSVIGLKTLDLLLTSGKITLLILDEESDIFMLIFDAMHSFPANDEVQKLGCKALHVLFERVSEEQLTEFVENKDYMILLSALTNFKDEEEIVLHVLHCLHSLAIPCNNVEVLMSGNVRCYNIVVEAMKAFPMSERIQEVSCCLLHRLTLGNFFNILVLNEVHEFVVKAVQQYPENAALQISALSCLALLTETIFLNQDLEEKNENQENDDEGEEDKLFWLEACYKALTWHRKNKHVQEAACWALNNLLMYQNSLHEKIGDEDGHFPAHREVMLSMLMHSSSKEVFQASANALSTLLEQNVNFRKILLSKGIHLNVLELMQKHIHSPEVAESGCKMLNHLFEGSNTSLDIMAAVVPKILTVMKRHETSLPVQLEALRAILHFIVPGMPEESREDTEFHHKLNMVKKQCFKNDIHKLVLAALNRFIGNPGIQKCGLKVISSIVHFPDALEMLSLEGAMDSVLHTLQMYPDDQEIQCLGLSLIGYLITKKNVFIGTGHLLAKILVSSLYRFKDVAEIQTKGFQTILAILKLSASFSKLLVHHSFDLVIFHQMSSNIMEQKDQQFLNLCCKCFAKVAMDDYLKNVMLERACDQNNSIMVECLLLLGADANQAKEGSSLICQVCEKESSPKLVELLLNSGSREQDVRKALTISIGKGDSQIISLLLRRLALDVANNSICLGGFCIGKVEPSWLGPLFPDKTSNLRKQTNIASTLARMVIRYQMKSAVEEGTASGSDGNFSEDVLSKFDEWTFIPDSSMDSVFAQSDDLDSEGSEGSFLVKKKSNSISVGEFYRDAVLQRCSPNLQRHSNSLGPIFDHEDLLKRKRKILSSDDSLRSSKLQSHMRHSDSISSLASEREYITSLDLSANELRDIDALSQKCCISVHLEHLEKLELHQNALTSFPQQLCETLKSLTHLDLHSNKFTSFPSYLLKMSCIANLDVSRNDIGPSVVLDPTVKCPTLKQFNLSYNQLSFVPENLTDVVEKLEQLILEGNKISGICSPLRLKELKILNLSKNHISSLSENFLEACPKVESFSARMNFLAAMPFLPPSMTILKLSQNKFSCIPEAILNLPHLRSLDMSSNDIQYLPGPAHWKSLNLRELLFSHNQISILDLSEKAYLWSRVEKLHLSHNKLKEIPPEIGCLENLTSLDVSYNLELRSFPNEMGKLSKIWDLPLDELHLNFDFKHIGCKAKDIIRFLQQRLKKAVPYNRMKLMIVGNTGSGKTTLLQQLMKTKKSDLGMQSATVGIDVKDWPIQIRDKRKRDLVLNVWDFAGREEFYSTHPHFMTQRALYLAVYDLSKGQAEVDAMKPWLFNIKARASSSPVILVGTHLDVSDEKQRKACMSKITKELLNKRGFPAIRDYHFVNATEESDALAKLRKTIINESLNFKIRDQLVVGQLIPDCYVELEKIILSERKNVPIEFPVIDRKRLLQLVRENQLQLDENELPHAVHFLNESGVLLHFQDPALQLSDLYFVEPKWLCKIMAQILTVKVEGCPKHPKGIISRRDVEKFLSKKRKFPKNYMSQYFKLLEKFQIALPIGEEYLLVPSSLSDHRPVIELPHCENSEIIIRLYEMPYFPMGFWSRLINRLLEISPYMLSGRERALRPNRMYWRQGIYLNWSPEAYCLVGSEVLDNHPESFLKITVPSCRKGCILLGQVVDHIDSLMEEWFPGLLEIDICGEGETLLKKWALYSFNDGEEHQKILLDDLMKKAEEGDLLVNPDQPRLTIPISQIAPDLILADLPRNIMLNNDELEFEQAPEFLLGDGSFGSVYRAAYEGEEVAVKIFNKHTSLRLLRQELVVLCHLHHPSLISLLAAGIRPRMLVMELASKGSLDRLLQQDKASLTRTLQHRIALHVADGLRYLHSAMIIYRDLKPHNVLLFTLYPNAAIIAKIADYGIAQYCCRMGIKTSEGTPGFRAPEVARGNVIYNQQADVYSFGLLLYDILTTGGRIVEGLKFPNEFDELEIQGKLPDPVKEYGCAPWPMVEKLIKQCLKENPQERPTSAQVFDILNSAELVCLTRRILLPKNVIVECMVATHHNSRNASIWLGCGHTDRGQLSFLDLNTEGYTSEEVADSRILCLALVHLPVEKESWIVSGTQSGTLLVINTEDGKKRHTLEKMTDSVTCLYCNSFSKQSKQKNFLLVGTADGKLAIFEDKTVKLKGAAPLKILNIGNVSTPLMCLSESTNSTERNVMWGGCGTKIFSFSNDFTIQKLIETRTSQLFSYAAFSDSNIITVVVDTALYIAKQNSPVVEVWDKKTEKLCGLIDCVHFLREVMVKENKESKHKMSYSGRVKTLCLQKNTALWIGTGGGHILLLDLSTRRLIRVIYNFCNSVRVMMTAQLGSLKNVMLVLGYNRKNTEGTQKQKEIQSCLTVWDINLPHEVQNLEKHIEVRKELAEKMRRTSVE

[15] = biological target: Leucine-rich repeat serine/threonine-protein kinase 2 (Homo sapiens) (UniProt Q5S007); conditions: at 1 µM
[16] = tested on: Leucine-rich repeat serine/threonine-protein kinase 2 (Homo sapiens), Q5S007 [G2019S]; conditions: at 0.1 µM
Sequence of Leucine-rich repeat serine/threonine-protein kinase 2 (Homo sapiens), Q5S007 [G2019S] (Q5S007 whole entry G2019S): as the sequence (Q5S007 whole entry) above, with G2019S counted along it

[17] = tested on: Leucine-rich repeat serine/threonine-protein kinase 2 (Homo sapiens), Q5S007 [G2019S]; conditions: at 1 µM

Compound | inhibition [1] [%] | inhibition [2] [%] | inhibition [3] [%] | inhibition [4] [%] | inhibition [5] [%] | inhibition [6] [%] | inhibition [7] [%] | inhibition [8] [%] | inhibition [9] [%] | inhibition [10] [%] | inhibition [11] [%] | inhibition [12] [%] | inhibition [13] [%] | inhibition [14] [%] | inhibition [15] [%] | inhibition [16] [%] | inhibition [17] [%]
CCOc1ccc2c(-c3ccnc(Nc4cc(OC)cc(C(F)(F)F)c4)n3)cnn2n1 | 4.4 | 2.04 | 6.75 | 0.43 | 3.29 | 0.89 | 1.03 | 0.43 | 1.03 | -4.87 | -1.65 | -3.8 | 0.63 | 1.55 | 5.25 | 3.62 | 12.8
NC(=O)c1ccc2c(-c3ccnc(NCCCO)n3)c(-c3ccc(F)cc3)nn2c1 | 3.98 | 2.77 | 10.9 | 1.7 | 1.63 | 10.9 | 22.2 | 9.67 | 19.7 | -3.29 | -4.3 | 1.46 | 2.22 | 5.47 | 7.44 | 6.54 | 9.18
O=C(O[C@H]1CN[C@H](C#Cc2cc3ncnc(Nc4ccc(OCc5cccc(F)c5)c(Cl)c4)c3s2)C1)N1CCOCC1 | 5.62 | 0.43 | 8.74 | 3.21 | 0.2 | 9.9 | 7.06 | 8.49 | 6.1 | 10.3 | 0.51 | 1.13 | 2.48 | 2.8 | 7.32 | 4.61 | 8.39
CCS(=O)(=O)c1ccc(OC)c(Nc2ncc(-c3cccc(F)c3)o2)c1 | 26.2 | 75.9 | 96.3 | 1.94 | 5.25 | 7.42 | 10 | 4.95 | 4.95 | 1.22 | -3.37 | 2.36 | 5.42 | 2.2 | 14.5 | 6.1 | 27.9
CNC(=O)c1cncc(/C=C/c2ccccc2C)c1 | 3.96 | 4.29 | 9.93 | 1.58 | 2.36 | 6.43 | 7.91 | 6.48 | 6.88 | 5.82 | -2.68 | -0.44 | 2 | 3.81 | 6.67 | 4.65 | 9.68
CS(=O)(=O)CCNCc1ccc(-c2ccc3ncnc(Nc4ccc(OCc5cccc(C(F)(F)F)c5)cc4)c3c2)o1 | 0.73 | 0.5 | 5.33 | 3.18 | 0.41 | 6.08 | 8.69 | 4.37 | 5.8 | 1.96 | -2.29 | 2.1 | 3.11 | 1.61 | 5.55 | 4.24 | 7.8
CC1=C(C(=O)Nc2ccc3[nH]nc(C)c3c2)C(c2ccc(C(F)(F)F)cc2)CC(=O)N1 (stereo unspecified) | 2.61 | 2.7 | 11.8 | 0.65 | 2.13 | 6.25 | 38.8 | 5.77 | 37.9 | 3.79 | -1.39 | -3.01 | 1.5 | 5.54 | 21.3 | 9.85 | 49.5
Cc1ccc(-c2cc3c(NC(=O)C4CC4)ncnc3o2)cc1 | 47.8 | 6 | 23.7 | 1.07 | 3.18 | 4.57 | 4.6 | 4.47 | 4.89 | -0.84 | -2.51 | -1.3 | 2.26 | 9.7 | 12.2 | 9.7 | 16.6
